# High-throughput results from PubChem.
# PriA SSB inh: inhibitors of Klebsiella pneumoniae PriA binding to SSB C-terminal tail; AlphaScreen SSBct-PriA binding, biotinylated peptide; inhibition, % at 33 µM; 430,000 compounds, 0.6% hits; AID 1272365; in the data active means inhibition mostly above about 37%, no sharp cut-off; inactive means mostly below about 20%
# BoNT-F LC inh: blocks Botulinum neurotoxin F light chain protease | Multiplex microsphere protease cleavage assay, flow cytometry | 360,000 compounds, 0.22% hits | inhibition, % at 10 µM; in the data active means inhibition above about 35%, passing the limit was not always enough; inconclusive means no clear call, values can overlap the other calls
# BoNT A protease: blocks Botulinum neurotoxin A light chain protease; multiplex microsphere protease substrate cleavage, flow cytometry; 360,000 compounds, 0.17% hits; inhibition, % at 10 µM
# Autofluor counter: flagged as autofluorescent in microsphere protease counterscreen | compound autofluorescence counterscreen, microsphere flow cytometry; hits give high values | fluorescence intensity (no concentration beside the values) | 360,000 compounds, 3.1% hits | AID 624483; in the data active means fluorescence intensity above about 16000; inconclusive means no clear call, values can overlap the other calls
# Anthrax LF prot: blocks Bacillus anthracis lethal factor protease; multiplex microsphere protease cleavage assay, LF; inhibition, % at 10 µM; AID 588501; 360,000 compounds, 0.12% hits; P15917
# Numbers stand for hits; n = inactive; u = inconclusive; x = not tested or not shown; ! = not active in a repeat. In the library only some 3.1% were active in any assay of this set; here they are far more common. Unless noted, no stated cut-off is given here; in the data, active means inhibition above about 30%; inconclusive means no clear call, values can overlap the other calls; inactive means below that.
SMILES,PriA SSB inh,BoNT-F LC inh,BoNT A protease,Autofluor counter,Anthrax LF prot
Cc1cccc(OCc2nc(-c3ccccn3)n[nH]2)c1,90,n,n,n,n
CCCc1nn(C)c2c1C(c1cccnc1)C(C#N)=C(N)O2 (stereo unspecified),n,n,n,23902,n
O=C(Nc1nnc(-c2cccs2)o1)C1CC(=O)N(c2ccc(F)cc2)C1 (stereo unspecified),27!,x,x,x,x
Nc1c(C(=O)c2ccccc2)sc2nc3c(c(-c4cccs4)c12)CCCCC3,n,x,x,x,x
O=C(NN=Cc1cc([N+](=O)[O-])cc([N+](=O)[O-])c1O)/C(=C\c1cccs1)NC(=O)c1ccccc1,n,x,x,x,x
C=C(C)C1CC=C(C)/C(=N/NC(=O)COc2ccc(C)cc2)C1 (stereo unspecified),x,n,n,21182,n
CCC(=O)Nc1cccc(NC(=O)CSc2nnnn2C)c1,n,n,n,16778,n
COCCN(Cc1ccoc1)C(=O)c1snnc1C,n,x,x,x,x
O=C(CCC1COc2ccccc2O1)Nc1cccnc1 (stereo unspecified),n,n,n,23308,n
O=C(c1ccco1)N1CCNCC1,n,x,x,x,x
COCCc1noc(C(N)CCS(C)(=O)=O)n1 (stereo unspecified),n,x,x,x,x
COc1ccc(OCc2ccc(-c3nc(C#N)c(N4CCC(C(N)=O)CC4)o3)o2)cc1,37,x,x,x,x
CS(=O)(=O)N1CCN(C(=O)c2ccc(Cl)s2)CC1,n,n,n,n,n
CC(C)(C)c1csc(N(CCC#N)CCC#N)n1,n,n,n,16153,n
CCOC(=O)N1CCN(C(=O)c2cnn3c(C)c(Cc4ccc(C)cc4)c(C)nc23)CC1,n,n,u,23293,n
N#CCCN(CCC#N)c1nncs1,n,n,n,n,n
N#CCCS(=O)(=O)c1ccc(Cl)cc1,n,x,x,x,x
COc1ccc(Cl)cc1NC(=O)NCCn1ncccc1=O,n,x,x,x,x
O=C(Nc1ccccc1)NC1CCCc2ccccc21 (stereo unspecified),n,n,n,n,n
C/C(Cc1ccccc1)=N\NC(=O)CNC(=O)c1ccc(Cl)cc1Cl,x,36.4,n,n,u
CCSc1ccc(NC(=O)c2cccnc2)cc1,n,n,n,n,n
O=c1[nH]c(C2CCCN(S(=O)(=O)c3ccccc3)C2)nc2c1nnn2Cc1ccccc1 (stereo unspecified),n,n,n,22466,n
c1ccc(-c2nn3c(-c4ccncc4)nnc3s2)nc1,59,x,x,x,x
COc1cccc(NC(=O)N2c3ccccc3N3C(c4c(C)c(Cl)c(C)c(Cl)c4C)=NON23)c1,n,x,x,x,x
Nc1c(S(=O)(=O)c2cccs2)c2nc3ccccc3nc2n1Cc1ccccc1,n,n,n,16336,n
SMILES,PriA SSB inh,BoNT-F LC inh,BoNT A protease,Autofluor counter,Anthrax LF prot
Cn1c(=O)c2ccc(C(=O)NC3CCCCC3)cc2n2c(=O)n(CC#N)nc12,n,x,x,x,x
O=C(CSc1ccccn1)Nc1ccc(Br)cn1,n,n,n,n,n
Cc1cccc2c3nc4ccccc4nc3n(C)c12,n,n,45,n,n
O=C(NNC(=O)c1cccn(Cc2ccc(Cl)c(Cl)c2)c1=O)c1cc2ccccc2oc1=O,n,x,x,x,x
CC(=O)NC(c1cccs1)c1cc(F)c2cccnc2c1O (stereo unspecified),n,n,n,n,n
CCN(C(=O)CSc1nc2nc(C)cc(C)n2n1)c1cccc(C)c1,n,n,n,16126,n
COc1ccc(Cl)cc1NC(=O)CSc1nccc(N2CCCCC2)n1,n,x,x,x,x
O=C(Nc1ccc(F)cc1)c1sccc1SCc1cccc(C(F)(F)F)c1,n,n,u,26797,n
CCOC(=O)C1=C(C)NC2=C(C(=O)c3ccccc32)C1c1ccc(O)cc1 (stereo unspecified),52,n,n,n,n
Cc1ccc(C(=O)N2N=C(c3ccccc3O)CC2c2ccccc2)cc1 (stereo unspecified),n,n,n,n,n
CSc1ccccc1NS(=O)(=O)c1ccc2c(c1)OCCO2,n,n,n,20835,n
Cc1cc(C)c(C#N)c(Oc2ccccc2)n1,n,n,n,n,n
Cc1c(NS(=O)(=O)N2CCCCC2)c(=O)n(-c2ccccc2)n1C,n,n,n,16324,n
C=CCSc1ncccc1C(=O)NCc1ccc(C)cc1,n,n,n,19941,n
CN(C)c1ccc(-c2nnc3sc(-c4ccccn4)nn23)cc1,74,x,x,x,x
O=[N+]([O-])c1cc(C(F)(F)F)cc([N+](=O)[O-])c1Sc1cccc2cccnc12,56,x,x,x,x
O=C1CSC(=Nc2ccc(Cl)cc2)N1,n,n,n,n,n
COc1cc(Br)cc(CN2CCN(C)CC2)c1O,n,n,u,22111,n
COc1cccc(C(=O)Nc2ncc3c(n2)CC(c2ccc(OC)cc2OC)CC3=O)c1 (stereo unspecified),n,n,u,24133,n
O=C(CSc1ccccn1)N1CCN(c2ccccc2)CC1,n,n,n,16913,n
Cc1ccc(-n2ncc3c(N4CCC(C(N)=O)CC4)ncnc32)c(C)c1,n,n,n,23419,n
O=C(CSc1ccc(NC(=O)c2ccco2)nn1)Nc1ccc(F)cc1,n,x,x,x,x
Cc1ccc(CC(=O)N(CCCN2CCOCC2)c2nc3c(C)cccc3s2)cc1C,n,x,x,x,x
Cn1c(CNC(=O)c2cccs2)nnc1SCC(=O)Nc1ccc(Cl)cc1,n,n,u,21585,n
CCOc1ccc(C=Nc2cccc3c(N=Cc4ccc(OCC)cc4)cccc23)cc1,n,x,x,x,x
SMILES,PriA SSB inh,BoNT-F LC inh,BoNT A protease,Autofluor counter,Anthrax LF prot
CN(C)S(=O)(=O)c1ccc2nc(NC(=O)c3cccnc3)sc2c1,n,n,n,n,n
N#Cc1cc2c(nc1SCC(=O)NCc1ccc3c(c1)OCO3)CCCCC2,n,n,n,18758,n
O=C1CCCc2c1cc(-c1ccccc1)n2-c1ccc(O)cc1,n,n,n,n,n
Cc1c(C)c(C)c(S(=O)(=O)NCCc2ccc3c(c2)CCCN3C)c(C)c1C,n,x,x,x,x
CC(C)(C)c1ccc(Cn2ccc(-c3ccc4c(c3)OCO4)n2)cc1,n,n,n,19826,n
CCCCCn1c(NS(=O)(=O)c2ccc(C)cc2)c(S(=O)(=O)c2ccccc2)c2nc3ccccc3nc21,n,x,x,x,x
CCCn1c(COc2ccccc2)nc2ccccc21,n,41.6,n,n,n
CC(=O)N1CCc2ccc(NC(=O)c3ccco3)cc2C1,n,x,x,x,x
Cn1nc(C2CCN(C(=O)c3cc(-c4cccs4)on3)CC2)n(C2CC2)c1=O,n,x,x,x,x
O=C1C(Cc2ccc(O)cc2)NC(=S)N1c1ccccc1 (stereo unspecified),n,n,n,23822,n
O=C(Nc1cccc(Cl)c1)OC1CCCCc2cccnc21 (stereo unspecified),n,n,n,n,n
O=C(COc1cccc2ccc(N3CCCCC3)nc12)NCCc1ccccc1,n,x,x,x,x
C=CCSc1ncccc1C(=O)O,n,n,n,23263,n
